Data from PubChem BioAssay AID2535 (National Center for Advancing Translational Sciences (NCATS), 2010).
The source made the active and inactive calls. Calls follow the shape of the dose curve; as a rule, active = well fitted curve in the direction sought with a large enough effect; inconclusive = small, poorly fitted or top-dose-only effect, or effect the other way, or another doubt; inactive = no such curve, though single readings can be large or run the other way.

Biological target: Pyruvate kinase PKLR (Homo sapiens) (UniProt P30613)
Sequence (P30613 whole entry, looked up): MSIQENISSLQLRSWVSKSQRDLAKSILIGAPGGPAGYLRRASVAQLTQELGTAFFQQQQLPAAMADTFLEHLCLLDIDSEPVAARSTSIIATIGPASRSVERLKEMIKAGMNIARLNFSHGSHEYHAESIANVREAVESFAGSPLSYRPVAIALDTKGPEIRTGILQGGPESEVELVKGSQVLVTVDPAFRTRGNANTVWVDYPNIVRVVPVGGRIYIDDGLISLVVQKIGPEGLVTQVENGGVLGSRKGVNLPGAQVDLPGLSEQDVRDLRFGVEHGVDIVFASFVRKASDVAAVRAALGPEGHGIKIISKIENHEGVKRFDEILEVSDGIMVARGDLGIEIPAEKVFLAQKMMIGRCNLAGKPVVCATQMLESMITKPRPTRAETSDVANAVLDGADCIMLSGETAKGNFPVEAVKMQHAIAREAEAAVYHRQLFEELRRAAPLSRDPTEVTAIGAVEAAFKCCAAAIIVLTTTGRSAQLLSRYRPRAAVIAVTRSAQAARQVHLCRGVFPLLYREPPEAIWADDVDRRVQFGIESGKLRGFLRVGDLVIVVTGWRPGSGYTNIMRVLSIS
Experiment: Secondary Concentration-Response Assay for Activators of Human Liver Pyruvate Kinase: for Probe SAR
Conditions: purified hPK-L, ATP production, Kinase-Glo luminescence; series mostly up to 58.3 µM
In short: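 Purified human liver pyruvate kinase (0.1 nM) incubated 1 h at room temperature with compound, 0.5 mM PEP and 0.1 mM ADP in imidazole buffer pH 7.2; ATP formed read by Kinase-Glo luminescence, normalized to uninhibited wells.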

outcome, inactive:
O=C1c2ccccc2C(=O)N1c1cc(=O)c2ccccc2[nH]1
Cc1nc(-c2ccc(S(=O)(=O)Nc3ccc(C)c(C)c3)s2)cs1
Cn1c2cc(S(C)=O)sc2c2cnn(Cc3cccc(O)c3)c(=O)c21 (stereo not drawn)
COc1ccccc1N1C(=O)c2ccccc2C1=O
O=C1CCc2cc(S(=O)(=O)Nc3cccc(F)c3)ccc2N1
Cc1cccc(NS(=O)(=O)c2ccc3c(c2)CCC(=O)N3)c1
Cc1ccc(N2C(=O)c3ccccc3C2=O)c(C)c1
Cc1cc(N2C(=O)c3ccccc3C2=O)n[nH]1
Cc1ccc(Nc2c(-c3ccsc3)nc3cccc(C)n23)cc1
Cc1ccc(OC2=NS(=O)(=O)c3ccccc32)cc1
O=C1c2ccccc2C(=O)N1c1ccc(O)cc1
Cc1ccc(NS(=O)(=O)c2ccc3[nH]c(=O)[nH]c3c2)cc1C
Cc1ccc(NS(=O)(=O)c2ccc3c(c2)CCO3)cc1C
CC(=O)N1CCc2cc(S(=O)(=O)Nc3ccc(C)c(C)c3)ccc21
Cc1ccc(NS(=O)(=O)c2cc3c(cc2C)NC(=O)CO3)cc1C
O=C1CCc2cc(S(=O)(=O)Nc3ccc(-c4ccccc4)cc3)ccc2N1
Cc1ccc(NS(=O)(=O)c2cc3c(cc2-c2ccsc2)NC(=O)CO3)cc1C
Nc1cccc(S(=O)(=O)N2CCCN(S(=O)(=O)c3ccc4c(c3)OCCO4)CC2)c1
Cc1ccc(NS(=O)(=O)c2ccc3c(c2)CCC(C)(C)O3)cc1C
O=C1CCc2cc(S(=O)(=O)Nc3ccc(F)cc3)ccc2N1
Cc1ccc(-c2nc3cccc(C)n3c2Nc2ccc(F)cc2)o1
Cc1ccc2nc(-c3ccc(C)o3)c(Nc3ccc(Cl)cc3)n2c1
Cc1ccc(NS(=O)(=O)c2cccc(F)c2)cc1C
Cc1ccc(NS(=O)(=O)c2cc3c(cc2/C=C/c2ccccc2)NC(=O)CO3)cc1C
O=C1CCc2cc(S(=O)(=O)Nc3cccc(C(F)(F)F)c3)ccc2N1
CN(C)c1cccc(S(=O)(=O)N2CCN(S(=O)(=O)c3ccc4c(c3)OCCO4)CC2)c1
Cc1ccc(Nc2c(-c3ccsc3)nc3c(C)cccn23)cc1
COc1ccc(-c2nc3ccccn3c2Nc2ccccc2C)cc1
Cc1ccn2c(NC3CCCCC3)c(-c3ccc(C)o3)nc2c1
Cc1ccc(NS(=O)(=O)c2cc3c(cc2N(C)C)NC(=O)CC3)cc1C
COc1cccc(OC2=NS(=O)(=O)c3ccccc32)c1
COc1cccc(N2C(=O)c3ccccc3C2=O)c1
Cc1ccccc1Nc1c(-c2ccccc2)nc2cccc(C)n12
